Experiment [1] is described as follows: optical density shifts of acrAB sulA E. coli – strain DRC41, OD650, 48 h, E. coli filamentation inducer project, primary screen (AID 1152).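 Further: E. coli MC1000 strain DRC41 lacking acrAB efflux pump and sulA.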 The note with it: higher = more signal, called active from +8 up or from −8 down.
Experiment [2] can be described thus: probe aLefty1 binding on compound microarray – biochemical, small-molecule microarray, 635/667 nm fluorescence, primary screen (AID 1153).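 Further: score merges spot fluorescence with signal-to-noise ratio from the scanned slide images.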 The note with it: higher = more signal.
The nature of experiment [3]: plasmodial surface anion channel blockers, osmotic lysis – cell-based, P. falciparum Indochina, OD700, 1 h, primary screen (AID 1154). The settings on record: P. falciparum Indochina infected RBC osmotic lysis, higher = more signal, called active from +8 up or from −8 down.
Experiment [4] can be described thus: plasmodial surface anion channel blockers, osmotic lysis – cell-based, P. falciparum Indochina, OD700, 2 h, primary screen (AID 1155).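 Further: lysis reports solute entry through the parasite surface anion channel PSAC.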 The note with it: P. falciparum Indochina infected erythrocytes, higher = more signal, called active from +8 up or from −8 down.
The nature of experiment [5]: changes in parasitized red cell lysis, either direction – P. falciparum Indochina, OD700, 3 h, PSAC antagonist project, primary screen (AID 1156). The settings on record: P. falciparum-infected erythrocytes, osmotic lysis, higher = more signal, called active from +8 up or from −8 down.
Experiment [6] is described as follows: plasmodial surface anion channel blockers, osmotic lysis – cell-based, P. falciparum Indochina, OD700, 18 h, primary screen (AID 1157). The settings on record: P. falciparum Indochina infected erythrocytes, osmotic lysis OD700, 18 h; higher = more signal, called active from +8 up or from −8 down.
The nature of experiment [7]: S6 kinase pathway phospho-S6 level changes – cell-based, A549, cytoblot, luminescence, serum-stimulated, primary screen (AID 1158).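 Further: serum-stimulated A549 lung adenocarcinoma cells; signal is phosphorylated S6 detected by cytoblot immunostaining with HRP secondary.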 The settings on record: 5 h, higher = more signal.
The target in experiment [8] is NADPH oxidase 2 (Homo sapiens) (UniProt P04839). The experiment can be described thus: compounds shifting NOX2 Amplex Red fluorescence – cell-based, HEK293-NOX2, PMA-stimulated, NOX inhibitor project, primary screen (AID 1159). Further: test concentration not given here. The note with it: 45 min, higher = more signal, called active from +8 up or from −8 down.
For experiment [9], the target named is NADPH oxidase 4 (Homo sapiens) (UniProt Q9NPH5). The experiment is described as follows: compounds shifting NOX4 Amplex Red fluorescence – cell-based, HEK293-NOX4, tetracycline-induced, NOX inhibitor project, primary screen (AID 1160). The settings on record: HEK293-NOX4, Amplex Red H2O2 fluorescence, 45 min; higher = more signal, called active from +8 up or from −8 down.

The target of experiment [10] is NADPH oxidase 5 (Homo sapiens) (UniProt Q96PH1). The experiment is described as follows: compounds shifting NOX5 Amplex Red fluorescence – cell-based, HEK293-NOX5, NOX inhibitor project, primary screen (AID 1161). The note with it: HEK293-NOX5, ionomycin, 45 min, higher = more signal.
The nature of experiment [11]: compound effects on lung adenocarcinoma cell viability – A549, calcein-AM fluorescence, 48 h, basal, profiling panel (AID 1162). Further: test concentration not given here. The settings on record: higher = more signal.
Experiment [12] in a line: compound effects on differentiated 3T3-L1 adipocyte viability – cell-based, 3T3-L1 adipocytes, calcein-AM fluorescence, 48 h, basal, profiling panel (AID 1163). Further: test concentration not given here. The settings on record: 3T3-L1 adipocytes viability, higher = more signal.
A short description of experiment [13]: compound effects on hepatocellular carcinoma cell viability – HepG2, calcein-AM fluorescence, 48 h, basal, profiling panel (AID 1164). Further: test concentration not given here. The note with it: higher = more signal.
Experiment [14] is described as follows: compound effects on multiple myeloma cell viability – MM1S, calcein-AM fluorescence, 48 h, basal, profiling panel (AID 1165).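 Further: viability of MM1S multiple myeloma cells under basal unstimulated conditions; test concentration not given here.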 The note with it: higher = more signal.
Experiment [15] in a line: calcein-AM signal in unstimulated myeloma cells – cell-based, calcein-AM fluorescence, 48 h, PK04 Diversity Set, profiling panel (AID 1166).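 Further: cells grown under basal conditions without added stimulus; test concentration not given here.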 The note with it: RPMI8226 myeloma viability, higher = more signal.
Experiment [16] can be described thus: JC-1 mitochondrial signal, unstimulated HepG2 cells – cell-based, JC-1 fluorescence, 24 h, 100 nL compound, profiling panel (AID 1167). Further: test concentration not given here. The settings on record: HepG2 mitochondrial potential, higher = more signal.
Experiment [17] can be described thus: JC-1 mitochondrial signal, unstimulated adipocytes – cell-based, JC-1 fluorescence, 3T3-L1 adipocytes, 24 h, 100 nL compound, profiling panel (AID 1168). Further: test concentration not given here. The settings on record: JC-1 mitochondrial fluorescence, higher = more signal, called active from +8 up or from −8 down.
Experiment [18] in a line: JC-1 mitochondrial signal, unstimulated myeloma cells – cell-based, JC-1 fluorescence, RPMI8226, 24 h, 100 nL compound, profiling panel (AID 1169). Further: test concentration not given here. The note with it: JC-1 mitochondrial potential fluorescence, higher = more signal.
The nature of experiment [19]: JC-1 mitochondrial signal, unstimulated MM1S myeloma – cell-based, JC-1 fluorescence, 24 h, 100 nL compound, profiling panel (AID 1170). Further: test concentration not given here. The settings on record: MM1S mitochondrial potential, higher = more signal.
Experiment [20] can be described thus: resazurin metabolic signal in A549 cells – cell-based, resazurin fluorescence, 24 h, PK04 Diversity Set, profiling panel (AID 1171). Further: test concentration not given here. The note with it: A549 viability, higher = more signal, called active from +8 up or from −8 down.

Among the data in PubChem BioAssay are z-score and composite z-score values, retold here.

Calls of active or inactive are those of the source.

Chain of NADPH oxidase 4 (Homo sapiens) (Q9NPH5 whole entry, looked up): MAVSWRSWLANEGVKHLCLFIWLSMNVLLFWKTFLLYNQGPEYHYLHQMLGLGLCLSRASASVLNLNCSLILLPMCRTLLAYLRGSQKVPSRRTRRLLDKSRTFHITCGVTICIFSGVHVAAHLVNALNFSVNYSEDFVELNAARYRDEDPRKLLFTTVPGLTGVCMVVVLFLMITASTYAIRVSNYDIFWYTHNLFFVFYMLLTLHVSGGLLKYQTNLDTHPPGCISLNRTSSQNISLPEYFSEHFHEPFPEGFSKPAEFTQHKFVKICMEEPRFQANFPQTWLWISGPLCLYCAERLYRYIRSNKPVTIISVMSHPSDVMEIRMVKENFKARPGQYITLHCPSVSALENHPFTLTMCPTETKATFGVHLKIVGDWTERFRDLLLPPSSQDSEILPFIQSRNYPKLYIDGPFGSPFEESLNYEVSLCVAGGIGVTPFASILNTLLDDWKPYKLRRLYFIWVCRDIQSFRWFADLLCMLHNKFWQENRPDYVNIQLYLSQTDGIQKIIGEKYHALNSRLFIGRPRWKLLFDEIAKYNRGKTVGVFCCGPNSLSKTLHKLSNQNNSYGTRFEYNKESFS
Chain of NADPH oxidase 2 (Homo sapiens) (P04839 whole entry, looked up): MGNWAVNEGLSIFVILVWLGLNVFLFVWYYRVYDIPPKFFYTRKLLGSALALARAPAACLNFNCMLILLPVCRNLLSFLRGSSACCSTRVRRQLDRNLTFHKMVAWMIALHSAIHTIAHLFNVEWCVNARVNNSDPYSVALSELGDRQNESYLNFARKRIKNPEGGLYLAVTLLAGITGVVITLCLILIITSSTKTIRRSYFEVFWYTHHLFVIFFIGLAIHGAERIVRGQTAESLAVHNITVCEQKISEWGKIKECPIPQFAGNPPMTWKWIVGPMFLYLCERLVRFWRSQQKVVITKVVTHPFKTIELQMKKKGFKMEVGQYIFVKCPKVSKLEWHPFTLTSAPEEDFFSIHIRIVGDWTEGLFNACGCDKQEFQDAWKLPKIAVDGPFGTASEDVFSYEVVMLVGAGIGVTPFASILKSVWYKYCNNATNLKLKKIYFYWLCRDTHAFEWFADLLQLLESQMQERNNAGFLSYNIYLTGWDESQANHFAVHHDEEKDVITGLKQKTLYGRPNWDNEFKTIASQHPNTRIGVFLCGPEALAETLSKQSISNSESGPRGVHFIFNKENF
Chain of NADPH oxidase 5 (Homo sapiens) (Q96PH1 whole entry, looked up): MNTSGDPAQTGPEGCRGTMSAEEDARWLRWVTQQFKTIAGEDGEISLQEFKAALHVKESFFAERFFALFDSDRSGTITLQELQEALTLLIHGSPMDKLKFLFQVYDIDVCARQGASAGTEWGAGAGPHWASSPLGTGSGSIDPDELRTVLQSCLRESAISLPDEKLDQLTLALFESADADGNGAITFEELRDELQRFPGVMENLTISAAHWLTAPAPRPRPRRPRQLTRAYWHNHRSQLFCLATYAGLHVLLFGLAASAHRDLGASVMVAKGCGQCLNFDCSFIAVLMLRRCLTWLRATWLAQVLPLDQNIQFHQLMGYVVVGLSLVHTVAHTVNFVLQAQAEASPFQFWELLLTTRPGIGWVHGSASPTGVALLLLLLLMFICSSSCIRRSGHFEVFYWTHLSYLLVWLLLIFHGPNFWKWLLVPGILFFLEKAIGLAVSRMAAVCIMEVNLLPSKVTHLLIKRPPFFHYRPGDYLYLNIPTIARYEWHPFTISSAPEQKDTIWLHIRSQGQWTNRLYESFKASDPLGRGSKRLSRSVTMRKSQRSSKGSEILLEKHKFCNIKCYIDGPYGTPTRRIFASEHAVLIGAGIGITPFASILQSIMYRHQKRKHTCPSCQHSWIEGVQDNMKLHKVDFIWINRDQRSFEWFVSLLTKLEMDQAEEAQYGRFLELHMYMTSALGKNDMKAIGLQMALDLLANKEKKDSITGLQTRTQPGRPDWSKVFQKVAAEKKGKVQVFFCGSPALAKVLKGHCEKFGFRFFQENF

As to `C=C(CC1([C@@H](NP(=O)(c2ccccc2)c2ccccc2)[C@H]2C[C@@H]2CCN(C(=O)OCC)S(=O)(=O)c2ccc(C)cc2)CC1)c1ccccc1`, the z-score in experiment [1] is -1.42 (inactive); in experiment [3], 2.02 (inactive); in experiment [4] it was 0.939 (inactive); in experiment [5], 2.36 (inactive); in experiment [6], 1.28 (inactive); in experiment [7], 0.603. The z-score was 0.464 (inactive) in experiment [8]; -1.66 (inactive) in experiment [9]; -3.34 in experiment [10]; -2.02 in experiment [11]; 1.2 in [12]; -1.12 in experiment [13]. Also, the z-score was -0.798 in experiment [14]; -3.89 in experiment [15]; 4.8 in experiment [16]; -1.47 (inactive) in experiment [17]; -0.699 in experiment [18]; -1.09 in experiment [19]. Also, the z-score in [20] is 0.789 (inactive). Also, the composite z-score in experiment [2] worked out at 0.723.
Consider `O=C1C2C=CC(C(O)c3ccc([N+](=O)[O-])cc3)N(Nc3ccccc3)C2C(=O)N1c1ccccc1` (stereo not given), for which the z-score in experiment [1] was -1.21 (inactive); in [3], 3.99 (inactive); in [4], 2.55 (inactive); in [5], 2.09 (inactive); in [6] it was 1.9 (inactive); in experiment [7] it was -1.32. Also, the z-score was -2.02 (inactive) in experiment [8]; -4.69 (inactive) in [9]; -2.53 in experiment [10]; -0.121 in experiment [11]; -1.38 in experiment [12]; 0.761 in experiment [13]. Besides, the z-score in experiment [14] is 0.323; in [15] it was -0.423; in experiment [16], -2.59; in experiment [17] it was -0.886 (inactive); in experiment [18], -1.01; in experiment [19], -1.55. Moreover, the z-score in experiment [20] is -0.0448 (inactive). For the same molecule, the composite z-score in experiment [2] was 0.124.
Consider `COc1ccc(CCNC(=O)[C@@]2(Sc3ccc(C)cc3)CC(=O)N(Cc3cc(C(F)(F)F)cc(C(F)(F)F)c3)[C@@H]2c2ccc(CO)cc2)cc1`, for which the z-score is -0.601 (inactive) in experiment [1]; 1.54 (inactive) in experiment [3]; 0.518 (inactive) in experiment [4]; 0.0927 (inactive) in experiment [5]; -0.0392 (inactive) in experiment [6]; 0.0684 in experiment [7]. The z-score in experiment [8] was -0.626 (inactive); in experiment [9], 0.539 (inactive); in experiment [10], 1.02; in experiment [11], -0.147; in experiment [12], 0.7; in experiment [13], -0.29. Moreover, the z-score in experiment [14] is -0.305; in experiment [15], -0.24; in experiment [16] it was 0.016; in experiment [17], -0.563 (inactive); in experiment [18], 1.15; in [19] it was -0.145. Moreover, the z-score in [20] was 0.423 (inactive). This molecule came in with a composite z-score in [2] of 0.469.
`CCOC(=O)C[C@H]1[C@H](OC(=O)c2ccc(-c3ccccc3)cc2)[C@@H](NC(=O)CC(C)C)c2cc(OCCCO)ccc2N1C(=O)Cc1ccc(OC)cc1`: the z-score in experiment [1] is -0.931 (inactive); in [3], 3.94 (inactive); in experiment [4], 0.786 (inactive); in experiment [5] it was -0.348 (inactive); in experiment [6] it was 0.261 (inactive); in experiment [7], -0.0775. Further, the z-score is -0.521 (inactive) in experiment [8]; 1.12 (inactive) in [9]; 2.11 in experiment [10]; -0.39 in [11]; 0.22 in experiment [12]; -0.114 in experiment [13]. The z-score in experiment [14] was -1.7; in experiment [15], -0.194; in experiment [16] it was 0.593; in experiment [17] it was -1.43 (inactive); in [18], 0.908; in experiment [19] it was 0.185. The z-score in experiment [20] was 0.207 (inactive). This molecule also had a composite z-score in experiment [2] of -0.323.
For `CCOC(=O)C1=CC[C@@H](c2ccccc2)N(S(=O)(=O)C[Si](C)(C)C)[C@H]1c1ccccc1`, the z-score is -2.2 (inactive) in [1]; 2.05 (inactive) in [3]; 1.83 (inactive) in [4]; 0.0192 (inactive) in experiment [5]; 0.999 (inactive) in experiment [6]; -0.692 in [7]. For the same molecule, the z-score in experiment [8] was 0.324 (inactive); in experiment [9], -1.26 (inactive); in experiment [10], 0.839; in [11] it was -0.96; in experiment [12], 0.147; in experiment [13], 0.0425. Besides, the z-score in experiment [14] was 0.0106; in experiment [15] it was 0.242; in experiment [16], -1.37; in experiment [17], -0.479 (inactive); in experiment [18], -0.687; in [19], -0.667. For the same molecule, the z-score in experiment [20] was 0.946 (inactive). This molecule gave a composite z-score in experiment [2] of 0.0437.
`COCCOC(=O)N1C(=O)[C@@]2(c3cc(C#Cc4ccc(OC)cc4)ccc31)[C@H](C(=O)Nc1nc3ccccc3s1)[C@H]1C(=O)O[C@H](c3ccccc3)[C@H](c3ccccc3)N1[C@@H]2c1ccccc1OCCO`: the z-score in experiment [1] is 2.47 (inactive); in experiment [3], 8.82 (active); in [4] it was 0.873 (inactive); in experiment [5], 0.953 (inactive); in [6] it was 0.514 (inactive); in experiment [7] it was 0.486. Further, the z-score in experiment [8] is 1.13 (inactive); in [9] it was 0.337 (inactive); in experiment [10], 1.45; in experiment [11] it was -0.49; in experiment [12], 1.31; in [13] it was 0.195. Further, the z-score in experiment [14] was -1.35; in experiment [15] it was -0.213; in experiment [16], -2.46; in experiment [17], 3.66 (inactive); in experiment [18], -0.678; in experiment [19], -0.881. In addition, the z-score in experiment [20] was 0.027 (inactive). Moreover, in experiment [2], the composite z-score was -0.295.
For the molecule `CC(=O)NCCCC[C@@H]1NC(=O)[C@H]2C[C@@H](C(=O)NCCCCCC[N+](C)(C)C)[C@@H](c3ccc(O)cc3)N2C1=O`, the z-score in [1] was 0.371 (inactive); in experiment [3] it was 1.94 (inactive); in [4], 0.369 (inactive); in experiment [5], 0.469 (inactive); in experiment [6], 0.0802 (inactive); in [7], -0.054. The z-score in experiment [8] is 0.834 (inactive); in [9], 0.288 (inactive); in experiment [10], -0.454; in experiment [11], -0.74; in experiment [12], 0.234; in experiment [13] it was -1.22. Besides, the z-score is -0.0244 in experiment [14]; 0.512 in experiment [15]; -0.896 in experiment [16]; 0.217 (inactive) in [17]; 0.0883 in [18]; -0.251 in experiment [19]. The z-score in experiment [20] was 0.615 (inactive). Also, the composite z-score in experiment [2] is 0.0262.
In the case of `C=CCC(OC(C)=O)[C@@H]1[C@@H](N(Cc2cccc3ccccc23)C(=O)c2cccc3ccccc23)c2cc(OCCCO)ccc2N1C(=O)Cc1ccc2ccccc2c1` (stereo not given in full), the z-score in [1] was -0.341 (inactive); in [3], 0.704 (inactive); in experiment [4], 0.0473 (inactive); in [5] it was 1.02 (inactive); in experiment [6], 0.334 (inactive); in experiment [7] it was 0.326. Also, the z-score in [8] is -1.93 (inactive); in [9], -0.859 (inactive); in experiment [10], -2.79; in [11], -0.612; in experiment [12] it was -0.151; in experiment [13], -0.663. The z-score in experiment [14] is 0.0031; in experiment [15] it was -1.9; in [16] it was 2.09; in [17] it was -0.0423 (inactive); in [18], 0.00587; in experiment [19] it was -0.00493. Besides, in experiment [20], the z-score is -0.0737 (inactive). The same molecule yielded a composite z-score in experiment [2] of 0.211.
